Measured values as given in PubChem BioAssay AID628 (Vanderbilt High Throughput Screening Facility, 2007).
Hit rate of the full screen: of about 64,000 compounds, about 2,200 (3.4%) were called active.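 The calls were made as follows: active = calcium fluorescence response, raw or row-and-column corrected B-score, differing from the plate sample mean either way at a set confidence level, mostly lower; inactive = the rest.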 Only a selection was taken, and actives are over-represented in it overall.

target: Muscarinic acetylcholine receptor M1 (Rattus norvegicus) (UniProt P08482); assay: blocks the rat M1 muscarinic receptor response to acetylcholine (AID 628); conditions: CHO-M1 cells, Fluo-4 calcium, ACh EC80 antagonist mode; at 10 µM; active compounds read low
Sequence (P08482 whole entry, looked up): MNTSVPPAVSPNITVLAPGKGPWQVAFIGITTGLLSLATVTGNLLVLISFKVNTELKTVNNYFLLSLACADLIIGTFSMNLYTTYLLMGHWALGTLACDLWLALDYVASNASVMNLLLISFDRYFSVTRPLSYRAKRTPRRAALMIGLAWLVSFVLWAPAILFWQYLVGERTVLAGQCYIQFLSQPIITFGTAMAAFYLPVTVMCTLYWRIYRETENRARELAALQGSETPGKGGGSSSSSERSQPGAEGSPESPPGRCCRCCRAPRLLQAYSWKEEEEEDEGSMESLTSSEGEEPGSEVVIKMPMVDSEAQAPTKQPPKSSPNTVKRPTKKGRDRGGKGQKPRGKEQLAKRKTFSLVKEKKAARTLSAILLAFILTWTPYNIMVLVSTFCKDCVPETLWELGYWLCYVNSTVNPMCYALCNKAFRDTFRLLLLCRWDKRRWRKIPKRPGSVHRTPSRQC

Compound | B-score
COc1ccccc1N1CCN(C(=O)CSc2nnc(-c3ccoc3C)o2)CC1 | -1.48 (inactive)
COCc1[nH]nc2c1C(C1C=CCCC1)C(C#N)=C(N)O2 (centres undefined) | 0.327 (inactive)
CCn1c(SCC(=O)Nc2cc(C)c(Cl)cc2OC)nnc1-c1ccco1 | 0.0151 (inactive)
COC(=O)c1cc(NC2c3ccccc3C(=O)N2c2ccc(Cl)cn2)cc(C(=O)OC)c1 (centres undefined) | 0.743 (inactive)
CC(Nc1nc(N2CCCC2)nc2ccccc12)c1ccccc1 (centres undefined) | -1.8 (inactive)
COc1ccc(N2CCN(Cc3cc(=O)oc4ccc5ccccc5c34)CC2)cc1 | 0.836 (inactive)
COc1ccc(CCn2c(=N)c(C(=O)NCc3ccco3)cc3c(=O)n4cccc(C)c4nc32)cc1 | -2.38 (active)
CC(=O)Nc1cccc(NC(=O)c2c(-c3ccccc3)noc2C)c1 | 0.424 (inactive)
CC(C)OCCCNc1nc2c(c(=O)n(Cc3ccccc3F)c(=O)n2C)n1C | -0.366 (inactive)
CCOC(=O)C1CCN(c2ncnc3c2oc2ccc(Br)cc23)CC1 | 1.09 (inactive)
COC(=O)c1ccc(C2C3=C(Nc4nnnn42)c2ccccc2OC3)cc1 (centres undefined) | -2.33 (active)
COc1cccc(-c2nnc(N(C)C(=O)c3ccno3)s2)c1 | 0.344 (inactive)
Cc1ccc(-n2ncc3c(N4CCN(c5ccc(F)cc5)CC4)ncnc32)c(C)c1 | -0.0379 (inactive)
O=C(O)CN(Cc1ccco1)S(=O)(=O)c1ccccc1 | 0.346 (inactive)
Brc1ccc(Nc2c3c(nc4ncnn24)CCC3)cc1 | 0.669 (inactive)
CC12CN(Cc3ccccc3)CC(C)(CN(Cc3ccccc3)C1)C2=NO | -8.41 (active)
O=C(c1ccccc1)N1CCN(C(=O)N2CCCCC2)CC1 | -0.168 (inactive)
COC(=O)c1cc(Cl)c(NC(=O)c2ccco2)cc1OC | 0.0739 (inactive)
O=C(O)c1cc(S(=O)(=O)N2CCCCCC2)c(Cl)cc1Cl | -0.939 (inactive)
O=C(CSc1nnnn1-c1ccc2c(c1)CCC2)Nc1ccc2c(c1)OCCO2 | -1.02 (inactive)
C=CCOc1ccc(/C=N/n2cncn2)cc1OC | 0.195 (inactive)
CCOc1ccccc1NC(=O)c1cc(S(=O)(=O)N2CCC3(CC2)OCCO3)ccc1F | -0.759 (inactive)
O=C(NCCc1ccc(Cl)cc1)C1CC(=O)N(C2CCCCC2)C1 (centres undefined) | -0.27 (inactive)
O=C(O)[C@@H]1CCCN1c1ncnc2sc3c(c12)CCC3 | 0.0259 (inactive)

Compound | B-score
CCOC(=O)C1CCN(Cc2coc3ccc(Cl)cc3c2=O)CC1 | -5.08 (active)
Cc1coc2c(O)cc3c(c12)OC1(N2CCCCC2)C(=O)NCCCC31 (centres undefined) | 0.313 (inactive)
Cc1c(C(=O)N2CCOCC2)[nH]c2ccc(OCc3ccccc3)cc12 | -2.27 (inactive)
CC(C)(C)n1nnnc1C(c1cccs1)N(Cc1cccnc1)CC1CCCO1 (centres undefined) | -5.58 (active)
Cc1cccn2c(=O)c3cc(C(=O)N4COCC4(C)C)n(C)c3nc12 | -0.585 (inactive)
CN1CCN(CC(=O)Nc2sc3c(c2C#N)CCC(C(C)(C)C)C3)CC1 (centres undefined) | -2.38 (active)
CC(=O)OC(C)C[N+](C)(C)C (centres undefined) | -11.2 (active)
O=C(c1ccco1)N1CCN=C1SCc1cccc(Cl)c1 | -2.85 (active)
Cc1ccc(S(=O)(=O)N2CCC(N3CCCCCC3)CC2)cc1 | -0.781 (inactive)
Cc1ccc(Cn2c(NC(=O)c3ccco3)nc3ccccc32)cc1 | 0.141 (inactive)
O=C1c2ccncc2C(=O)N1C1CCCCC1 | -0.0556 (inactive)
CC1Oc2ccccc2N(Cc2cccnc2)C1=O (centres undefined) | 1.07 (inactive)
CC(=O)N1CCN(C(=O)c2cccc(S(=O)(=O)Nc3ccc(C)cc3)c2)CC1 | -0.171 (inactive)
CCCN1CCN(C(=O)Cn2ncc3ccccc32)CC1 | -0.673 (inactive)
CCOc1cccc(-c2nn3c(-c4ccccn4)nnc3s2)c1 | -0.924 (inactive)
CCCCC(CCC(=O)Nc1ccc(C(=O)OCC)cc1)C(=O)O (centres undefined) | 0.867 (inactive)
CCS(=O)(=O)n1nc(-c2ccc(OC)cc2)nc1SC | 0.364 (inactive)
O=c1/c(=C/c2ccc(CNS(=O)(=O)c3ccccc3)o2)sc2n1CCN=2 | -1.07 (inactive)
CC(C)(C)c1cc(CN2CCN(CCC#N)CC2)cc(C(C)(C)C)c1O | -3.57 (active)
Cc1cccc(NC(=O)CSc2nnc(NC(=O)CN3CCOCC3)s2)c1 | -0.445 (inactive)
CCN1C(=O)/C(=C\N2CCN(c3ccccc3)CC2)SC1=S | 0.399 (inactive)
C=C(C)Cn1c(N2CCN(CC)CC2)nc2c1c(=O)[nH]c(=O)n2C | 0.423 (inactive)
COc1ccc(C(C)=O)cc1COC(=O)Cn1cnc2ccccc2c1=O | 0.139 (inactive)
CC(=O)Nc1ccc(-c2cn3cccnc3n2)cc1 | -0.0342 (inactive)

Compound | B-score
COc1ccc(OC)c(NC(=O)Cn2c(=O)oc3ccccc32)c1 | -0.343 (inactive)
CCOc1ccccc1N=C1NC(=O)CS1 | 0.266 (inactive)
O=C(c1ccco1)N1CCN(c2cccc(Cl)c2)CC1 | -0.702 (inactive)
O=C(CSc1nc2ccccc2o1)N1CCN(c2ccc(Cl)cc2)CC1 | -0.0538 (inactive)
CCCN(CCC)CCNC(=O)c1cc2c(C)nc3ccccc3c2o1 | 0.00891 (inactive)
Cc1cccc(C)c1NC(=O)CCCSc1nnc(-c2ccco2)n1-c1ccccc1 | 0.509 (inactive)
COc1ccc(CNC(=O)c2cc3c(=O)n4ccccc4nc3n(CC3CCCO3)c2=N)cc1 (centres undefined) | -1.29 (inactive)
COc1cc(Cl)c(C)cc1NC(=O)CSc1nnc(-c2cccnc2)n1Cc1ccco1 | 1.15 (inactive)
O=C(CCCn1c(=O)[nH]c2cc(Cl)ccc2c1=O)NCCN1CCN(c2ccccc2)CC1 | 12.4 (active)
C=CCSc1nc2ccccc2[nH]1 | -3.2 (active)
CCOc1ccccc1NC(=O)CCc1ccc(C)o1 | 0.759 (inactive)
CCn1c(=O)cc(OCC(=O)NCCCN2CCN(c3cccc(Cl)c3)CC2)c2ccccc21 | -2.45 (active)
Cc1ccsc1C(=O)OCC(=O)c1cc(C)n(CC2CCCO2)c1C (centres undefined) | -0.425 (inactive)
CCC(C)(C)n1nnnc1C(c1cccs1)N1CCN(Cc2ccccc2)CC1 (centres undefined) | 0.103 (inactive)
Cc1ccc(-c2ccc(=O)n(CC(=O)NCCCN3CCCCC3)n2)cc1 | -0.074 (inactive)
COC(=O)Nc1c(C)n(C)n(-c2ccccc2)c1=O | -0.678 (inactive)
CCOC(=O)N1CCC(NC(=O)CCc2cn(C)c3ccccc23)CC1 | 0.483 (inactive)
c1ccc(CCN2CN=C(Nc3nc4ccccc4o3)NC2)cc1 | 0.0039 (inactive)
O=C1CC(Cc2ccccc2)C(=O)N1c1ccc(Cl)cn1 (centres undefined) | -0.406 (inactive)
COc1ccc(S(=O)(=O)Nc2c(C)n(C)n(-c3ccccc3)c2=O)cc1 | 2.26 (active)
CCC(=O)c1ccc(OCC(O)CN2C(=O)NC(C)(C)C2=O)cc1 (centres undefined) | 0.82 (active)
CCOc1ccc(N(CC(=O)OC)S(=O)(=O)c2c(C)noc2C)cc1 | 0.515 (inactive)
O=C(O)c1ccc(NS(=O)(=O)c2cccc3nsnc23)cc1 | 1.18 (inactive)
CC1(C)NC(=O)N(CCOc2cccc(Oc3ccccc3)c2)C1=O | -0.997 (inactive)

Compound | B-score
COc1cc(-n2c(C)nc3cc(C(=O)NCc4ccco4)ccc32)cc(OC)c1OC | -0.0298 (inactive)
COc1ccccc1OCCC(=O)OCC(=O)NC(=O)NC(C)(C)C | -0.989 (inactive)
CCC(C(=O)OCCN(CC)CC)c1ccccc1 (centres undefined) | -11.7 (active)
CCC(=O)Nc1sc(C(=O)N2CCCCC2)c(C)c1C#N | -0.552 (inactive)
CC[C@]1(O)CC2CN(CCc3c([nH]c4ccccc34)[C@@](C(=O)OC)(c3cc4c(cc3OC)N(C=O)[C@H]3[C@@](O)(C(=O)OC)[C@H](OC(C)=O)[C@]5(CC)C=CCN6CC[C@]43[C@@H]65)C2)C1 (some centres undefined) | -6.81 (active)
COc1ccc(-c2noc(COc3ccc(Cl)c(C)c3)n2)cc1 | -0.385 (inactive)
Cc1cc(C(=O)COC(=O)c2cccs2)c(C)n1-c1c(C)n(C)n(-c2ccccc2)c1=O | -1.28 (inactive)
CC1CN(c2cc(=O)n(-c3cccc(Br)c3)c(=O)[nH]2)CC(C)O1 (centres undefined) | -0.299 (inactive)
COc1ccccc1N1CCN(Cc2ccc(OC)c3ccccc23)CC1 | 0.229 (inactive)
Cc1cc(C)c(C#N)c(SCc2[nH]nc3c2C(c2ccccc2)C(C#N)=C(N)O3)n1 (centres undefined) | 0.363 (inactive)
CCOC(=O)C1CCN(C(=O)c2oc3ccc(S(=O)(=O)N4CCCCCC4)cc3c2C)CC1 | -0.942 (inactive)
Cn1c(=NC(=O)c2ccco2)sc2cccc(F)c21 | 0.839 (inactive)
Cn1c(=O)cc(OCCCC(=O)N2CCN(c3ccccn3)CC2)c2ccccc21 | -0.727 (inactive)
O=C(Nc1ccncc1)c1c(F)cccc1F | -4.49 (active)
OC(COc1ccccc1)Cn1cc(Br)cn1 (centres undefined) | -0.268 (inactive)
CSC1=NCCN1C(=O)c1ccc(S(=O)(=O)N2CCOCC2)cc1 | -0.648 (inactive)
CCOC(=O)c1c(C2CC2)csc1NC(=O)CSCc1c(C)noc1C | -0.892 (inactive)
Cn1c(C(=O)NCCCN2CCN(c3cccc(Cl)c3)CC2)cc2c(=O)n(C)c3ccccc3c21 | -1.91 (inactive)
Cc1cc(C)c2[nH]c(=O)c(C(c3nnnn3Cc3ccc4c(c3)OCO4)N3CCCC3)cc2c1 (centres undefined) | 0.419 (inactive)
COC(CCN(C)C)(c1ccccc1)c1ccccc1 | -11.2 (active)
CCOC(=O)N1CCC(NC(=O)COc2cc(=O)n(C)c3ccccc23)CC1 | 0.854 (inactive)
N#Cc1ccc(OCCN2C(=O)NC3(CCSC3)C2=O)cc1 (centres undefined) | 0.213 (inactive)
